# Assay results: PMC11062922 (Nature Chemical Biology, 2023)
# Where two headings read alike, the source gives them in different places.
# Key:
# Parameters in all cases: species or system human, MV4-11 + K-562 + COLO205 + SK-N-BE2 + OVCAR-8
# CIT = settings: read-out: apparent Kd, n = 1
# CSNK1A1 = settings: read-out: apparent Kd, n = 1
# CSNK1D = settings: read-out: apparent Kd, n = 1
# CSNK1E = settings: read-out: apparent Kd, n = 1
# DDR1 = settings: read-out: apparent Kd; compound concentrations: 100 nM and 1000 nM (sheet 'Samples'), CATDS: 5.04347105241187E-2; n = 1
# DDR2 = settings: read-out: apparent Kd, n = 1
# ERCC2 = settings: read-out: apparent Kd; compound concentrations: 100 nM and 1000 nM (sheet 'Samples'), CATDS: 0.16888440143106601; n = 1
# MAPK10 = settings: read-out: apparent Kd, n = 1
# MAPK14 = settings: read-out: apparent Kd, n = 1
# MAPK9 = settings: read-out: apparent Kd, n = 1
# MAPKAPK2 = settings: read-out: apparent Kd, n = 1
# NLK = settings: read-out: apparent Kd, n = 1
# RIPK2 = settings: read-out: apparent Kd, n = 1
# TNK1 = settings: read-out: apparent Kd; compound concentrations: 100 nM and 1000 nM (sheet 'Samples'), CATDS: 0.18410889385923901; n = 1
# TNK2 = settings: read-out: apparent Kd; compound concentrations: 100 nM and 1000 nM (sheet 'Samples'), CATDS: 0.19568733735508301; n = 1
# CDK6 = settings: read-out: apparent Kd; compound concentrations:100 nM and 1000 nM (sheet 'Samples'); n = 1
# HSP90B1 = settings: read-out: apparent Kd; compound concentrations:100 nM and 1000 nM (sheet 'Samples'); n = 1
# MAP2K1 = settings: read-out: apparent Kd; compound concentrations:100 nM and 1000 nM (sheet 'Samples'); n = 1
# MAP2K2 = settings: read-out: apparent Kd; compound concentrations:100 nM and 1000 nM (sheet 'Samples'); n = 1
# NNT = settings: read-out: apparent Kd; compound concentrations:100 nM and 1000 nM (sheet 'Samples'); n = 1
# NQO1 = settings: read-out: apparent Kd; compound concentrations:100 nM and 1000 nM (sheet 'Samples'); n = 1
# COX5A = settings: read-out: apparent Kd; compound concentrations:100 nM and 1000 nM (sheet 'Samples'); n = 1
# GAK = settings: read-out: apparent Kd; compound concentrations:100 nM and 1000 nM (sheet 'Samples'); n = 1
# MAPK11 = settings: read-out: apparent Kd; compound concentrations:100 nM and 1000 nM (sheet 'Samples'); n = 1
# PIP4K2C = settings: read-out: apparent Kd; compound concentrations:100 nM and 1000 nM (sheet 'Samples'); n = 1
# PKN3 = settings: read-out: apparent Kd; compound concentrations:100 nM and 1000 nM (sheet 'Samples'); n = 1
# PRKD2 = settings: read-out: apparent Kd; compound concentrations:100 nM and 1000 nM (sheet 'Samples'); n = 1
# PSMC3 = settings: read-out: apparent Kd; compound concentrations:100 nM and 1000 nM (sheet 'Samples'); n = 1
# TGFBR1 = settings: read-out: apparent Kd; compound concentrations:100 nM and 1000 nM (sheet 'Samples'); n = 1
# CLK1 = settings: read-out: apparent Kd; compound concentrations: 100 nM and 1000 nM (sheet 'Samples'), CATDS: 0.17433508542258599; n = 1
# CLK4 = settings: read-out: apparent Kd; compound concentrations: 100 nM and 1000 nM (sheet 'Samples'), CATDS: 0.16932447657893401; n = 1
# CSNK2A1;CSNK2A3 = settings: read-out: apparent Kd; compound concentrations: 100 nM and 1000 nM (sheet 'Samples'), CATDS: 0.234359592666399; n = 1
# CSNK2A2 = settings: read-out: apparent Kd; compound concentrations: 100 nM and 1000 nM (sheet 'Samples'), CATDS: 0.363288777813424; n = 1
# DYRK1A = settings: read-out: apparent Kd; compound concentrations: 100 nM and 1000 nM (sheet 'Samples'), CATDS: 0.15776551091334201; n = 1
# [1] = compound concentrations:100 nM and 1000 nM (sheet 'Samples')
smiles,measurement,setting,value
Nc1nccc(-c2c(-c3ccc(F)cc3)ncn2C2CCN(Cc3ccccc3)CC2)n1 [SB-219980],potency estimated from few doses,"CIT; compound concentrations: 100 nM and 1000 nM (sheet 'Samples'), CATDS: 7.5521196037373797E-2",142 nM
same,potency estimated from few doses,"CSNK1A1; compound concentrations: 100 nM and 1000 nM (sheet 'Samples'), CATDS: 4.0949734681157798E-2",1790 nM
same,potency estimated from few doses,"CSNK1D; compound concentrations: 100 nM and 1000 nM (sheet 'Samples'), CATDS: 7.5353596099526104E-2",143 nM
same,potency estimated from few doses,"CSNK1E; compound concentrations: 100 nM and 1000 nM (sheet 'Samples'), CATDS: 5.67501120580748E-2",362 nM
same,potency estimated from few doses,DDR1,584 nM
same,potency estimated from few doses,"DDR2; compound concentrations: 100 nM and 1000 nM (sheet 'Samples'), CATDS: 3.97356163806874E-2",2230 nM
same,potency estimated from few doses,ERCC2,26.1 nM
same,potency estimated from few doses,"MAPK10; compound concentrations: 100 nM and 1000 nM (sheet 'Samples'), CATDS: 4.34774071226985E-2",1230 nM
same,potency estimated from few doses,"MAPK14; compound concentrations: 100 nM and 1000 nM (sheet 'Samples'), CATDS: 0.113663446643848",53.6 nM
same,potency estimated from few doses,"MAPK9; compound concentrations: 100 nM and 1000 nM (sheet 'Samples'), CATDS: 4.6959741652320801E-2",814 nM
same,potency estimated from few doses,"MAPKAPK2; compound concentrations: 100 nM and 1000 nM (sheet 'Samples'), CATDS: 8.6501611072326803E-2",99.3 nM
same,potency estimated from few doses,"NLK; compound concentrations: 100 nM and 1000 nM (sheet 'Samples'), CATDS: 4.75025353654299E-2",770 nM
same,potency estimated from few doses,"RIPK2; compound concentrations: 100 nM and 1000 nM (sheet 'Samples'), CATDS: 0.10770613005205",60 nM
same,potency estimated from few doses,TNK1,22.7 nM
same,potency estimated from few doses,TNK2,20.7 nM
CC(C(=O)NC1CCN(c2ccnc(Nc3ccc(F)cc3)n2)C1)c1ccc(Cl)cc1 (centres unmarked) [GSK1379713A],potency estimated from few doses,CDK6,2080 nM
same,potency estimated from few doses,HSP90B1,88 nM
same,potency estimated from few doses,MAP2K1,2230 nM
same,potency estimated from few doses,MAP2K2,1460 nM
same,potency estimated from few doses,NNT,1400 nM
same,potency estimated from few doses,NQO1,1650 nM
CN1CCC(n2cnc(-c3ccc(F)cc3)c2-c2ccnc(N)n2)CC1 [SB-220455],potency estimated from few doses,CIT; [1],230 nM
same,potency estimated from few doses,COX5A,656 nM
same,potency estimated from few doses,CSNK1A1; [1],24.7 nM
same,potency estimated from few doses,CSNK1D; [1],2.26 nM
same,potency estimated from few doses,CSNK1E; [1],5.87 nM
same,potency estimated from few doses,DDR2; [1],578 nM
same,potency estimated from few doses,GAK,1350 nM
same,potency estimated from few doses,MAP2K2,185 nM
same,potency estimated from few doses,MAPK10; [1],784 nM
same,potency estimated from few doses,MAPK11,1130 nM
same,potency estimated from few doses,MAPK14; [1],22 nM
same,potency estimated from few doses,MAPK9; [1],450 nM
same,potency estimated from few doses,MAPKAPK2; [1],3.88 nM
same,potency estimated from few doses,NLK; [1],81.5 nM
same,potency estimated from few doses,NNT,1290 nM
same,potency estimated from few doses,PIP4K2C,2310 nM
same,potency estimated from few doses,PKN3,1520 nM
same,potency estimated from few doses,PRKD2,1580 nM
same,potency estimated from few doses,PSMC3,1920 nM
same,potency estimated from few doses,RIPK2; [1],246 nM
same,potency estimated from few doses,TGFBR1,2020 nM
CCOc1ccccc1CCNC1=NC(=O)/C(=C/c2ccc3ncccc3c2)S1 [RO4503314-000],potency estimated from few doses,CLK1,469 nM
same,potency estimated from few doses,CLK4,505 nM
same,potency estimated from few doses,CSNK2A1;CSNK2A3,246 nM
same,potency estimated from few doses,CSNK2A2,118 nM
same,potency estimated from few doses,DYRK1A,615 nM
